The record followed here is PubChem BioAssay (NCI).

Common to all, as to assay: NCI-60 one-dose screen, 48 h (100 = growth as untreated, 0 = no growth, -100 = all killed)
What all share (conditions): 10 µM unless noted

Assay [1] deals with RPMI-8226 leukemia.
The test system of assay [2] is OVCAR-8 ovarian.
Assay [3] relates to OVCAR-5 ovarian.
Assay [4] concerns OVCAR-4 ovarian.
Assay [5] concerns SK-OV-3 ovarian.
For assay [6], the system named is IGROV1 ovarian.
The subject of assay [7] is OVCAR-3 ovarian.
Assay [8] has as its system HS 578T breast.
Assay [9] has as its system NCI/ADR-RES ovarian.
Assay [10] relates to T-47D breast.

About 83,000 compounds went through this panel and 20% of them were active in at least one assay; those are over-represented in the sample as a whole.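 Single-concentration screen, 48 h exposure, 96-well plates. Endpoint: percent growth. Below 10 = active.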 A number with no mark means an inactive call. The source made the active and inactive calls.

As for `O=C1C(Cl)=C(NCc2ccco2)C(=O)c2ccccc21`, the growth was 38.9% in [1]; 93.7% in assay [2]; 116% in [3]; 85.4% in assay [4]; 115% in assay [5]; 57.6% in assay [6]. In addition, the growth in assay [7] was 84.6%; in assay [8], 89.6%; in assay [9], 84.6%; in assay [10], 69.1%.
Regarding `COc1ccc(-c2nsc3c2NC(=O)CC3c2cccc(OC)c2)cc1` (stereo not given), the growth in assay [1] was 12.1%; in [2], 45.9%; in assay [3], 52.9%; in assay [4] it was 39.9%; in [5], 14.2%; in [6], 45.5%. Besides, the growth in assay [7] is -18.6% (active); in assay [8], 28.5%; in assay [9], 32.4%; in assay [10], 35.2%.
With `NC1(N2SC(S)=C3CCCC=C32)CCCCC1`, the growth in [1] was 95.8%; in assay [2], 107%; in [3], 104%; in [4], 107%; in assay [5], 100%; in assay [6], 93.6%. Moreover, the growth was 107% in [7], 103% in assay [8], 104% in [9] and 84.5% in assay [10].
As to `Cc1cc(Br)c(N)c(Br)c1`, the growth in assay [1] is 99.5%; in assay [2], 101%; in [3], 100%; in assay [4] it was 94.9%; in [5], 83.3%; in [6], 110%. The growth in assay [7] is 108%; in [8], 109%; in assay [9] it was 98%; in assay [10] it was 92.5%.
`O=c1oc2ccc(Br)cc2c(=O)n1-c1ccc(F)cc1F`: the growth in assay [1] was -4.83% (active); in assay [2], 11%; in assay [3] it was 20.1%; in assay [4], 15%; in assay [5], -10.9% (active); in [6], 19.3%. The growth in assay [7] is 4.73% (active); in [8], 5.31% (active); in assay [9], 5.44% (active); in assay [10], -9.1% (active).
`COc1cc([C@@H]2NC(=O)NC(C)=C2C(=O)Nc2nc(-c3ccc(Cl)cc3)cs2)ccc1O`: the growth in assay [1] is 111%; in assay [2], 102%; in assay [3], 100%; in [4], 90.5%; in assay [5], 87.8%; in assay [6] it was 96.6%. Also, the growth is 111% in assay [7], 101% in [8], 97.2% in [9] and 77.1% in [10].
For `Nc1ccccc1-c1ccc(-c2ccc(Cl)cc2)c2c1[nH]c1ccccc12`, the growth in assay [1] was 42.1%; in assay [2], 77%; in assay [3], 91.2%; in assay [4], 92.5%; in assay [5], 106%; in [6], 62.3%. The growth in [7] was 79%; in assay [8], 82.4%; in assay [9] it was 77.2%; in [10], 60.4%.
As to `CC[C@]1(O)C[C@@H]2CN(CCc3c([nH]c4ccccc34)[C@@](C(=O)OC)(c3cc4c(cc3OC)N(C)[C@H]3[C@@](O)(C(=O)OC)[C@H](OC(=O)CCCBr)[C@]5(CC)C=CCN6CC[C@]43[C@@H]65)C2)C1`, the growth in [1] was 6.27% (active); in assay [2], 19.4%; in assay [3], 24.9%; in [4] it was 35.3%; in assay [5] it was 30.8%; in assay [6], 11.2%. In addition, the growth was -1.93% (active) in [7], 8.92% (active) in assay [8], 13.8% in assay [9] and 74.2% in [10].
As to `CC(=O)Nc1nc2c(s1)CCc1c-2cn(S(=O)(=O)c2ccccc2)c1-c1ccccc1`, the growth in assay [1] was 57.7%; in assay [2], 79.7%; in assay [3], 97.4%; in [4], 84.3%; in [5], 101%; in [6], 97.2%. Further, the growth in [7] is 80.5%; in [8], 91.3%; in assay [9], 49.7%; in assay [10] it was 49.3%.
For `O=C(Nc1ccc(N2CCNCC2)cc1)c1[nH]ncc1Nc1ncnc2sc3c(c12)CCC3`, the growth in [1] is -40.6% (active); in assay [2], -43.7% (active); in assay [3], -88.1% (active); in assay [4] it was 15.8%; in assay [5] it was -27.9% (active); in assay [6], -9.21% (active). Also, the growth in assay [7] is -81.7% (active); in assay [8], -54.8% (active); in assay [9], -57.3% (active); in assay [10] it was 20.4%.
For `CCOc1cccc(/C=N\Nc2nc(=O)cc(C(=O)OC)s2)c1O`, the growth in assay [1] is 57.6%; in assay [2], 66.9%; in [3], 92.9%; in [4], 49.3%; in assay [5], 95.6%; in [6], 61.8%. Besides, the growth in assay [7] was 29.7%; in assay [8] it was 90.4%; in assay [9], 32.3%; in assay [10] it was 37.8%.
Take `Nc1ccc(-c2ccc(-c3ccccc3N)c3[nH]c4ccccc4c23)cc1`: the growth in [1] is 6.61% (active); in [2], 33.1%; in [3], 56.7%; in assay [4], 67.7%; in assay [5], 28.7%; in assay [6], 53.7%. The growth is 19.4% in assay [7], 40.7% in assay [8], -6.69% (active) in assay [9] and 15.2% in assay [10].
Turning to `CCCCCCC(O)(c1ccc(F)cc1)C(CN1CCOCC1)c1ccccc1` (stereo not given), the growth is 16.9% in assay [1]; 33.5% in [2]; 69.8% in [3]; 31.7% in assay [4]; 76.7% in assay [5]; 44% in assay [6]. For the same molecule, the growth in assay [7] was 2.28% (active); in assay [8], 51.6%; in assay [9] it was 17.2%; in assay [10], 14.3%.
As to `Nc1nc(N)c2c(n1)NC1(C=C(O)c3ccccc31)C1=C(N2)c2ccccc2C1=O` (stereo not given), the growth was 107% in assay [1]; 103% in [2]; 116% in assay [3]; 98.1% in assay [4]; 121% in assay [5]; 92.3% in assay [6]. For the same molecule, the growth in assay [7] is 113%; in assay [8], 111%; in [9] it was 107%; in assay [10], 112%.
